Results filed as inconclusive are left out. Values without a mark were called inactive. The source made the active and inactive calls. The call rests on the fitted dose curve.
Experiment: qHTS assay for small molecules that induce genotoxicity in human embryonic kidney cells expressing luciferase-tagged ATAD5 - cell viability (AID 651634); further: nearly all actives have a fitted effect of over 25% in size
Details: HEK293T ATAD5-luc cells viability, CellTiter-Fluor, 15.5 h; series mostly up to 83.3 µM; activity, negative = cytotoxicity: at the top concentration
Source text: National Center for Advancing Translational Sciences [NCATS]
NIH Chemical Genomics Center [NCGC]
U.S. Environmental Protection Agency [EPA]
National Institutes of Environmental Health Sciences [NIEHS]
National Toxicology Program [NTP]
U.S. Food and Drug Administration [FDA]
Enhanced Level of Genome Instability Gene 1 (ELG1; human ATAD5) protein levels increase in response to various types of DNA damage. Using a luciferase reporter-gene tagged with ElG1, a cell-based assay [developed by Kyungjae Myung, NHGRI, NIH] was used to measure the induction of ATAD5 in human embryonic kidney cells (HEK293T). So, increase in luciferase activity can be used to identify the compounds that cause genetic stress. In addition to genotoxicity, these cells were also used to test for cytotoxicity by measuring the protease activity within live cells.
Tox21 Assay Protocol Summary:
For cytotoxicity screening, 2,000 cells in 5 uL/well were dispensed into white, solid-bottom 1536-well plates using a Multidrop Combi (Thermo Scientific) dispenser. Following transfer of 23 nL compound or DMSO vehicle by a pin tool, the plates were incubated 15.5 hr at 37C and 5% CO2. 1 ul CellTiter-Fluor reagent (Promega, Madison, WI) was then added to each plate and following 30 min incubation at 37C, fluorescence intensity was quantified on a ViewLux CCD-based plate reader.
On the % scale 0 is the no-effect control and ±100 the full control effect.

| SMILES | activity, negative = cytotoxicity | Potency |
| --- | --- | --- |
| COc1ccc(N=Nc2cc(C)c(N=Nc3ccc(S(=O)(=O)O)cc3)cc2OC)cc1 | -28.4% | – |
| CC(=O)c1ccc(OCC(=O)N2CCCCC2)cc1 | 35.8% | – |
| CCOC(=O)CC(CC(=O)OCC)(OC(C)=O)C(=O)OCC | 12.9% | – |
| CCCCC(C)C(=O)O (stereo not given) | 18.5% | – |
| CC(=O)OC(C)c1ccccc1 (stereo not given) | 20.2% | – |
| CC(CC(=O)O)CC(C)(C)C (stereo not given) | 10.7% | – |
| CCS(=O)(=O)CCn1c([N+](=O)[O-])cnc1C | -11% [at 39.1 µM] | – |
| O=C(O)c1c(Cl)ccc(Cl)c1Cl | 12.9% | – |
| CCCCOC(=O)[C@@H](C)Oc1ccc(Oc2ccc(C(F)(F)F)cn2)cc1 | 12.2% [at 95.3 µM] | – |
| CCCOC(=O)CCCCC(=O)OCCC | 5.52% | – |
| COC(OC)C(C)c1ccccc1 (stereo not given) | 8.84% | – |
| CCOC(=O)CC#N | 19.8% | – |
| CCCCC/C=C/CC(=O)OC | -12.1% | – |
| COc1cc(C=O)ccc1OC(=O)C(C)C | 10.7% | – |
| CC(C)c1ccccc1O | 6.89% | – |
| COc1ccc(NS(=O)(=O)c2ccc(N)cc2)nn1 | 7.13% [at 39.1 µM] | – |
| COC(=O)CCC(=O)O | 8.84% | – |
| CCCCCCCCC(=O)OCC | -17.9% | – |
| Cc1nc([N+](=O)[O-])cn1-c1ccc([N+](=O)[O-])cc1 | 8.28% | – |
| O=S1(=O)CCCC1 | 35.6% [at 95.3 µM] | – |

| SMILES | activity, negative = cytotoxicity | Potency |
| --- | --- | --- |
| CN=C(NC#N)NCCSCc1csc(N=C(N)N)n1 | -10.5% | – |
| Cc1ccc(S(=O)(=O)NC(=O)NC2CCCCCCC2)cc1 | 20.5% | – |
| O=CN1CCOCC1 | 8.31% | – |
| CCC(C)(C)C1CCC(=O)CC1 | 9.16% | – |
| CCOC(=O)OCC/C(SC(=O)OCC)=C(\C)N(C=O)Cc1cnc(C)nc1N | -13.1% | – |
| CC(C)CCC(=O)CCC(C)C | 15% | – |
| C=C(C)C(=O)OC1CC(C)CC(C)(C)C1 (stereo not given) | 7.04% | – |
| CN(C)CCCNCCC#N | 10.5% | – |
| O=C1OC(=O)c2ccccc21 | -18.3% | – |
| O=S(=O)(O)SSS(=O)(=O)O | 22.4% | – |
| C=CCOCC(O)CCl (stereo not given) | 15.5% | – |
| CCC1COC(=O)O1 (stereo not given) | 6.87% | – |
| Cc1nc2ccccc2c(=O)o1 | 9.63% [at 95.3 µM] | – |
| CC(=O)Nc1ccc(C)cc1 | 7.48% | – |
| CC(C)CCO | 5.98% | – |
| CCCC(C)CC (stereo not given) | -10.5% | – |
| O=C1OC(=O)c2cc(Oc3ccc4c(c3)C(=O)OC4=O)ccc21 | 5.63% | – |
| C[C@H](CCC(=O)O)[C@H]1CC[C@H]2[C@@H]3[C@H](O)C[C@@H]4C[C@H](O)CC[C@]4(C)[C@H]3C[C@H](O)[C@]12C | – | inactive |
| NS(=O)(=O)c1cc2c(cc1Cl)NC(C(Cl)Cl)NS2(=O)=O (stereo not given) | -18.1% [at 39.1 µM] | – |
| Cc1cccc(Nc2ccncc2S(=O)(=O)NC(=O)NC(C)C)c1 | 19.6% [at 39.1 µM] | – |

Source: PubChem BioAssay (Tox21)
